# Measured values: the supplement of paper PMC4466140
# Target: AgAbp1
# Test: SPOT peptide array binding signal intensity (averaged, normalized) (arbitrary units (background-subtracted, floor 0; scale differs between SH3 domains)); higher = stronger binding of the SH3 domain to the peptide
# How it was run: (§1)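 SH3 domains from four yeast species were expressed as GST fusions in E. coli BL21(DE3) and purified on glutathione Sepharose. Each was incubated at 10 μg/ml overnight at 4°C in TBS-based blocking buffer on cellulose membranes bearing synthetic 15-mer peptides, in which serines replaced cysteines. Bound protein was detected with anti-GST antibody, an HRP anti-mouse secondary and luminol, then imaged and quantified with Genespotter. The binding signal is the normalized, background-subtracted spot intensity averaged over replicates, in arbitrary units that are not the same from one domain to another.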
row,Binder,SPOT peptide array binding signal intensity
1,VGFRLALKFPSRITG,156

# Target: AgBbc1
# Test: as above
# How it was run: as §1
row,Binder,SPOT peptide array binding signal intensity
1,VGFRLALKFPSRITG,89.2

# Target: AgBem1-D1
# Test: as above
# How it was run: as §1
row,Binder,SPOT peptide array binding signal intensity
1,VGFRLALKFPSRITG,596

# Target: AgBzz1-D1
# Test: as above
# How it was run: as §1
row,Binder,SPOT peptide array binding signal intensity
1,VGFRLALKFPSRITG,231

# Target: AgBzz1-D2
# Test: as above
# How it was run: as §1
row,Binder,SPOT peptide array binding signal intensity
1,VGFRLALKFPSRITG,180

# Target: AgCyk3
# Test: as above
# How it was run: as §1
row,Binder,SPOT peptide array binding signal intensity
1,VGFRLALKFPSRITG,107

# Target: AgFus1
# Test: as above
# How it was run: as §1
row,Binder,SPOT peptide array binding signal intensity
1,VGFRLALKFPSRITG,3790

# Target: AgHof1
# Test: as above
# How it was run: as §1
row,Binder,SPOT peptide array binding signal intensity
1,VGFRLALKFPSRITG,137

# Target: AgHse1
# Test: as above
# How it was run: as §1
row,Binder,SPOT peptide array binding signal intensity
1,VGFRLALKFPSRITG,3050

# Target: AgLsb1
# Test: as above
# How it was run: as §1
row,Binder,SPOT peptide array binding signal intensity
1,VGFRLALKFPSRITG,17.2

# Target: AgLsb4
# Test: as above
# How it was run: as §1
row,Binder,SPOT peptide array binding signal intensity
1,VGFRLALKFPSRITG,1990

# Target: AgMyo5
# Test: as above
# How it was run: as §1
row,Binder,SPOT peptide array binding signal intensity
1,VGFRLALKFPSRITG,9.5

# Target: AgNbp2
# Test: as above
# How it was run: as §1
row,Binder,SPOT peptide array binding signal intensity
1,VGFRLALKFPSRITG,1370

# Target: AgRvs167
# Test: as above
# How it was run: as §1
row,Binder,SPOT peptide array binding signal intensity
1,VGFRLALKFPSRITG,55.5

# Target: AgSho1
# Test: as above
# How it was run: as §1
row,Binder,SPOT peptide array binding signal intensity
1,VGFRLALKFPSRITG,2510

# Target: AgSla1-D1-D2
# Test: as above
# How it was run: as §1
row,Binder,SPOT peptide array binding signal intensity
1,VGFRLALKFPSRITG,505

# Target: AgSla1-D3
# Test: as above
# How it was run: as §1
row,Binder,SPOT peptide array binding signal intensity
1,VGFRLALKFPSRITG,31

# Target: CaAbp1-D1
# Test: as above
# How it was run: as §1
row,Binder,SPOT peptide array binding signal intensity
1,VGFRLALKFPSRITG,766

# Target: CaAbp1-D2
# Test: as above
# How it was run: as §1
row,Binder,SPOT peptide array binding signal intensity
1,VGFRLALKFPSRITG,1210

# Target: CaBbc1
# Test: as above
# How it was run: as §1
row,Binder,SPOT peptide array binding signal intensity
1,VGFRLALKFPSRITG,179

# Target: CaBem1-D1
# Test: as above
# How it was run: as §1
row,Binder,SPOT peptide array binding signal intensity
1,VGFRLALKFPSRITG,147

# Target: CaBzz1-D1
# Test: as above
# How it was run: as §1
row,Binder,SPOT peptide array binding signal intensity
1,VGFRLALKFPSRITG,976

# Target: CaBzz1-D2
# Test: as above
# How it was run: as §1
row,Binder,SPOT peptide array binding signal intensity
1,VGFRLALKFPSRITG,473

# Target: CaCyk3
# Test: as above
# How it was run: as §1
row,Binder,SPOT peptide array binding signal intensity
1,VGFRLALKFPSRITG,118

# Target: CaFus1
# Test: as above
# How it was run: as §1
row,Binder,SPOT peptide array binding signal intensity
1,VGFRLALKFPSRITG,5990

# Target: CaHof1
# Test: as above
# How it was run: as §1
row,Binder,SPOT peptide array binding signal intensity
1,VGFRLALKFPSRITG,13.8

# Target: CaHse1
# Test: as above
# How it was run: as §1
row,Binder,SPOT peptide array binding signal intensity
1,VGFRLALKFPSRITG,966

# Target: CaLsb1
# Test: as above
# How it was run: as §1
row,Binder,SPOT peptide array binding signal intensity
1,VGFRLALKFPSRITG,25

# Target: CaLsb4
# Test: as above
# How it was run: as §1
row,Binder,SPOT peptide array binding signal intensity
1,VGFRLALKFPSRITG,716

# Target: CaMyo5
# Test: as above
# How it was run: as §1
row,Binder,SPOT peptide array binding signal intensity
1,VGFRLALKFPSRITG,105

# Target: CaNbp2
# Test: as above
# How it was run: as §1
row,Binder,SPOT peptide array binding signal intensity
1,VGFRLALKFPSRITG,2320

# Target: CaRvs167
# Test: as above
# How it was run: as §1
row,Binder,SPOT peptide array binding signal intensity
1,VGFRLALKFPSRITG,703

# Target: CaRvs167-3
# Test: as above
# How it was run: as §1
row,Binder,SPOT peptide array binding signal intensity
1,VGFRLALKFPSRITG,2360

# Target: CaSho1
# Test: as above
# How it was run: as §1
row,Binder,SPOT peptide array binding signal intensity
1,VGFRLALKFPSRITG,3450

# Target: CaSla1-D1-D2
# Test: as above
# How it was run: as §1
row,Binder,SPOT peptide array binding signal intensity
1,VGFRLALKFPSRITG,108

# Target: CaSla1-D3
# Test: as above
# How it was run: as §1
row,Binder,SPOT peptide array binding signal intensity
1,VGFRLALKFPSRITG,782

# Target: ScAbp1
# Test: as above
# How it was run: as §1
row,Binder,SPOT peptide array binding signal intensity
1,VGFRLALKFPSRITG,137

# Target: ScBbc1
# Test: as above
# How it was run: as §1
row,Binder,SPOT peptide array binding signal intensity
1,VGFRLALKFPSRITG,11.5

# Target: ScBem1-D1
# Test: as above
# How it was run: as §1
row,Binder,SPOT peptide array binding signal intensity
1,VGFRLALKFPSRITG,60

# Target: ScBzz1-D1
# Test: as above
# How it was run: as §1
row,Binder,SPOT peptide array binding signal intensity
1,VGFRLALKFPSRITG,188

# Target: ScBzz1-D2
# Test: as above
# How it was run: as §1
row,Binder,SPOT peptide array binding signal intensity
1,VGFRLALKFPSRITG,649

# Target: ScCyk3
# Test: as above
# How it was run: as §1
row,Binder,SPOT peptide array binding signal intensity
1,VGFRLALKFPSRITG,137

# Target: ScFus1
# Test: as above
# How it was run: as §1
row,Binder,SPOT peptide array binding signal intensity
1,VGFRLALKFPSRITG,3260

# Target: ScHof1
# Test: as above
# How it was run: as §1
row,Binder,SPOT peptide array binding signal intensity
1,VGFRLALKFPSRITG,7.5

# Target: ScHse1
# Test: as above
# How it was run: as §1
row,Binder,SPOT peptide array binding signal intensity
1,VGFRLALKFPSRITG,3980

# Target: ScLsb1
# Test: as above
# How it was run: as §1
row,Binder,SPOT peptide array binding signal intensity
1,VGFRLALKFPSRITG,12

# Target: ScLsb2
# Test: as above
# How it was run: as §1
row,Binder,SPOT peptide array binding signal intensity
1,VGFRLALKFPSRITG,38

# Target: ScLsb3
# Test: as above
# How it was run: as §1
row,Binder,SPOT peptide array binding signal intensity
1,VGFRLALKFPSRITG,1230

# Target: ScLsb4
# Test: as above
# How it was run: as §1
row,Binder,SPOT peptide array binding signal intensity
1,VGFRLALKFPSRITG,152

# Target: ScMyo3
# Test: as above
# How it was run: as §1
row,Binder,SPOT peptide array binding signal intensity
1,VGFRLALKFPSRITG,8.5

# Target: ScMyo5
# Test: as above
# How it was run: as §1
row,Binder,SPOT peptide array binding signal intensity
1,VGFRLALKFPSRITG,26.5

# Target: ScNbp2
# Test: as above
# How it was run: as §1
row,Binder,SPOT peptide array binding signal intensity
1,VGFRLALKFPSRITG,1400

# Target: ScPex13
# Test: as above
# How it was run: as §1
row,Binder,SPOT peptide array binding signal intensity
1,VGFRLALKFPSRITG,67.8

# Target: ScRvs167
# Test: as above
# How it was run: as §1
row,Binder,SPOT peptide array binding signal intensity
1,VGFRLALKFPSRITG,180

# Target: ScSho1
# Test: as above
# How it was run: as §1
row,Binder,SPOT peptide array binding signal intensity
1,VGFRLALKFPSRITG,3930

# Target: ScSla1-D1-D2
# Test: as above
# How it was run: as §1
row,Binder,SPOT peptide array binding signal intensity
1,VGFRLALKFPSRITG,561

# Target: ScSla1-D3
# Test: as above
# How it was run: as §1
row,Binder,SPOT peptide array binding signal intensity
1,VGFRLALKFPSRITG,246

# Target: SpAbp1-D1
# Test: as above
# How it was run: as §1
row,Binder,SPOT peptide array binding signal intensity
1,VGFRLALKFPSRITG,658

# Target: SpBbc1
# Test: as above
# How it was run: as §1
row,Binder,SPOT peptide array binding signal intensity
1,VGFRLALKFPSRITG,97.5

# Target: SpBzz1-D1
# Test: as above
# How it was run: as §1
row,Binder,SPOT peptide array binding signal intensity
1,VGFRLALKFPSRITG,1110

# Target: SpBzz1-D2
# Test: as above
# How it was run: as §1
row,Binder,SPOT peptide array binding signal intensity
1,VGFRLALKFPSRITG,111

# Target: SpCyk3
# Test: as above
# How it was run: as §1
row,Binder,SPOT peptide array binding signal intensity
1,VGFRLALKFPSRITG,75

# Target: SpHof1
# Test: as above
# How it was run: as §1
row,Binder,SPOT peptide array binding signal intensity
1,VGFRLALKFPSRITG,620

# Target: SpHof1-2
# Test: as above
# How it was run: as §1
row,Binder,SPOT peptide array binding signal intensity
1,VGFRLALKFPSRITG,179

# Target: SpHof1-3
# Test: as above
# How it was run: as §1
row,Binder,SPOT peptide array binding signal intensity
1,VGFRLALKFPSRITG,2110

# Target: SpHse1
# Test: as above
# How it was run: as §1
row,Binder,SPOT peptide array binding signal intensity
1,VGFRLALKFPSRITG,1790

# Target: SpLsb1
# Test: as above
# How it was run: as §1
row,Binder,SPOT peptide array binding signal intensity
1,VGFRLALKFPSRITG,40.5

# Target: SpLsb4
# Test: as above
# How it was run: as §1
row,Binder,SPOT peptide array binding signal intensity
1,VGFRLALKFPSRITG,913

# Target: SpMyo1
# Test: as above
# How it was run: as §1
row,Binder,SPOT peptide array binding signal intensity
1,VGFRLALKFPSRITG,41

# Target: SpNbp2
# Test: as above
# How it was run: as §1
row,Binder,SPOT peptide array binding signal intensity
1,VGFRLALKFPSRITG,2320

# Target: SpPex13
# Test: as above
# How it was run: as §1
row,Binder,SPOT peptide array binding signal intensity
1,VGFRLALKFPSRITG,578

# Target: SpRvs167
# Test: as above
# How it was run: as §1
row,Binder,SPOT peptide array binding signal intensity
1,VGFRLALKFPSRITG,161

# Target: SpSla1-D1-D2
# Test: as above
# How it was run: as §1
row,Binder,SPOT peptide array binding signal intensity
1,VGFRLALKFPSRITG,17

# Target: SpSla1-D3
# Test: as above
# How it was run: as §1
row,Binder,SPOT peptide array binding signal intensity
1,VGFRLALKFPSRITG,260
